# Results from PubChem BioAssay AID1851 (National Center for Advancing Translational Sciences (NCATS), 2009).
# Hit rate of the full screen: of about 16,000 compounds, about 5,800 (36%) were called active. Another 23% or so got no clear call; they are omitted. The list shows a part of the results. Values without a mark were called inactive. The call rests on the fitted dose curve; in most records, active means well fitted curve in the direction sought with a large enough effect; inconclusive means small, poorly fitted or top-dose-only effect, or effect the other way; inactive means no such curve, though single readings can be large or run the other way. Numbered stars: 1 amine (or outer) side, 2 acyl side, 3 side chain; on linkers, the order of the positions; unused ones are H or OH. Bridge positions count the residues as written; N and C are the ends. Square brackets hold non-standard residues; d marks the D form. Peptide text beside a SMILES is read from it. I, II: the chains in the order shown. Actinocin(9to1) = Cc1c2oc3c(C)ccc(C(=O)[*:1])c3nc-2c(C(=O)[*:2])c(N)c1=O; aThr = C[C@H](O)[C@H](N)C(=O)O; NMeV = CN[C@H](C(=O)O)C(C)C; Sar = CNCC(=O)O
# Target: Cytochrome P450 2C19 (Homo sapiens) (UniProt P33261)
# Assay: Cytochrome panel assay with activity outcomes
# Conditions: recombinant CYP, pro-luciferin dealkylation, luminescence, p450-cyp2c19; series mostly up to 57.1 µM
# On the % scale 0 is the no-effect control and ±100 the full control effect.
# Chain of Cytochrome P450 2C19 (Homo sapiens) (P33261 whole entry, looked up): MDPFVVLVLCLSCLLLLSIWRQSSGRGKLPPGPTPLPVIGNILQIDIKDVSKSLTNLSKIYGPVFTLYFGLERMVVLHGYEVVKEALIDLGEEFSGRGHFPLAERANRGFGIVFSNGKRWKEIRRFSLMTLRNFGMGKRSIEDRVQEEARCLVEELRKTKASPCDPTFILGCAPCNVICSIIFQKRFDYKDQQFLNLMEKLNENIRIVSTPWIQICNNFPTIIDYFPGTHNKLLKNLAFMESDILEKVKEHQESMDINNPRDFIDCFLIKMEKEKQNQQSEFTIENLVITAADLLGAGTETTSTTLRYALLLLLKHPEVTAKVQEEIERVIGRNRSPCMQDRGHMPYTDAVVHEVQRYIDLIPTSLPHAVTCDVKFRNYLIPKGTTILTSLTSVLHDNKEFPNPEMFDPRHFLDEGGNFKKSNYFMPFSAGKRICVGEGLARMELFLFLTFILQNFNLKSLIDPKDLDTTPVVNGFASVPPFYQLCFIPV
SMILES,AC50,"activity, negative = inhibition"
COc1ncc2nc(-c3ccc(F)cc3)c(=O)n(CCc3ccccc3)c2n1,inactive,
O=C(Nc1cc(C(=O)Nc2ccc(S(=O)(=O)O)cc2S(=O)(=O)O)cc(C(=O)Nc2ccc(S(=O)(=O)O)cc2S(=O)(=O)O)c1)Nc1cc(C(=O)Nc2ccc(S(=O)(=O)O)cc2S(=O)(=O)O)cc(C(=O)Nc2ccc(S(=O)(=O)O)cc2S(=O)(=O)O)c1,inactive,
CCNc1ncc2nc(-c3cc(F)cc(F)c3)c(=O)n(C[C@H]3CCCO3)c2n1,inactive,
COCCn1c(C)cc(C2=NNC(=Nc3ccc(F)cc3)SC2)c1C,6.31 µM (active),
CN1CCN(c2ncncc2-c2cccnc2)CC1,inactive,
CC(N)=NCCCC[C@H](N)C(=O)O,inactive,
CCOC(=O)C[C@@H](C(=O)OCC)[C@@H]1CCCCC1=O,,-32.2% [at 11.4 µM]
CS(=O)(=O)Nc1ccc(S(=O)(=O)N2CCOCC2)cc1,inactive,
COc1cccc(C(=O)N(C)c2nnc(-c3ccncc3)s2)c1,0.0501 µM (active),
Cc1[nH]c(N)nc(=S)c1CCCNc1ccccc1,2 µM (active),
CN(C)C(=O)c1ccc(-c2nc(Nc3ccc(F)cc3)c3ccccc3n2)cc1,31.6 µM (active),
COc1ccccc1N1CCN(CCCCN2C(=O)CCC2=O)CC1,10 µM (active),
Nc1ncnc(N(c2ccccc2)C2CCCCC2)c1[N+](=O)[O-],inactive,
CCCC/C=C/C(NC(=O)c1cccs1)c1ccccc1 (stereo not given),1.58 µM (active),
S=C(CSc1ccccc1)Nc1cccc2ccccc12,0.794 µM (active),
Fc1ccc2c(c1)C(c1ccncc1)=NNC(c1ccc(Cl)cc1)=N2,0.224 µM (active),
COc1ccc(NC(=O)CN(C)S(=O)(=O)c2ccc(Cl)cc2)c([N+](=O)[O-])c1,8.91 µM (active),
CCN(CC)C(=O)CSc1nnc(-c2ccncc2)n1N,inactive,
C/C=C\C1=C(CO)C(=O)C2O[C@]2(CC=C(C)C)C1=O (stereo not given in full),,-25.8% [at 11.4 µM]
Cc1[nH]n(C(C)(C)C)c(=O)c1Sc1ccc(Cl)cc1,3.98 µM (active),
CCN1C/C(=C\c2cccc(C)c2)c2nc3ccccc3c(C(=O)O)c2C1,inactive,
Cc1cc2cc3c(cc2nc1SCC(=O)Nc1c(C)cccc1C)CCC3,3.55 µM (active),
CC(C)n1cc(/C=C2/SC(=O)N(CC(=O)Nc3ccc4c(c3)OCO4)C2=O)c2ccccc21,5.01 µM (active),

SMILES,AC50,"activity, negative = inhibition"
COc1ccccc1CN1CCC2(CC1)CCN(C(=O)c1c(C)noc1C)CC2,inactive,
O=C(Nc1ccccc1)c1cc([N+](=O)[O-])ccc1Cl,0.794 µM (active),
O[C@@](CCN1CCCCC1)(c1ccccc1)C1CCCCC1,inactive,
C[C@@H](Cc1cccc(C(F)(F)F)c1)NCCOC(=O)c1ccccc1,inactive,
O=C(O)CSc1cc(C(F)(F)F)nc(-c2ccccn2)n1,inactive,
O=C(N[C@@H](c1ccccc1)[C@@H]1C[C@H]1C(=O)NCc1ccccn1)OCc1ccccc1,7.94 µM (active),
O=C(Nc1nc(-c2ccccc2)cs1)c1cccc([N+](=O)[O-])c1,1.58 µM (active),
C/C(=N\NC(=S)Nc1cccc(C)c1)c1ccccc1,0.447 µM (active),
CCOC(=O)C1=C2SCC(=O)N2C(N)=C(C#N)C1,14.1 µM (active),
COC(=O)c1ccccc1NC(=O)CSc1nnc(C(CO)NC(=O)c2ccccc2Cl)n1C (stereo not given),inactive,
Cc1cc(C)c(NC(=O)NC(=O)c2ccc(F)cc2)c(C)n1,inactive,
Cc1ccc(C(=O)c2cn(-c3ccc(F)c(Cl)c3)nn2)cc1,inactive,
O=C(CN(Cc1ccccc1)S(=O)(=O)c1ccc2c(c1)OCCO2)N/N=C/c1ccc(F)cc1,3.98 µM (active),
Cc1ccc(C)c(NC(=O)Cn2c([N+](=O)[O-])cnc2C)c1,inactive,
CCCNC(=O)CSc1nc(-c2cccs2)cc(C(F)(F)F)n1,0.562 µM (active),
O=C(O)c1cc(S(=O)(=O)N2CCCCC2)ccc1F,inactive,
COc1ccc(NC2=NC(=S)N(c3ccc(C)cc3)C23CCCCC3)cc1,inactive,
CC1(C)Oc2ccc(NC(=O)c3ccco3)cc2O1,14.1 µM (active),
NC(=S)N/N=C/c1ccccc1OCc1cccc(Cl)c1,2.24 µM (active),
Cc1onc(C(=O)/C=C/N(C)C)c1C(=O)Nc1nccs1,inactive,
O=C(O)c1cc2cc(Cc3cccnc3)ccc2o1,inactive,
O=C(c1cccc(F)c1)N1CCC2(CCN(Cc3nccs3)CC2)CC1,1.58 µM (active),
NCCSCCC(=O)O,,13.2% [at 11.4 µM]

SMILES,AC50,"activity, negative = inhibition"
Cc1nc(SC2CC(=O)N(c3ccc([N+](=O)[O-])cc3)C2=O)nc2c1CCCC2 (stereo not given),4.47 µM (active),
CC(C)[C@@H]1NC(=O)[C@H](CCCCN)NC(=O)[C@H](Cc2c[nH]c3ccccc23)NC(=O)[C@H](Cc2ccc(O)cc2)NC(=O)[C@H](C)N(C)C(=O)[C@H](Cc2ccccc2)NC1=O,inactive,
Cc1cccc(N(NC(=O)C(C)(C)O)C(=O)c2ccccc2)c1,20 µM (active),
C#CCn1c(=O)c2c(ncn2C)n(C)c1=O,inactive,
COc1ccc(Oc2ncc3nc(-c4cccs4)c(=O)n(Cc4cccc(OC)c4)c3n2)cc1,inactive,
O=C(c1ccco1)N1CCC2(CC1)CN(c1ccccn1)C2,inactive,
COc1ccc(NCc2nnc(SCc3ccccc3)n2-c2ccc(OC)cc2)cc1,3.98 µM (active),
CN1CC(c2ccccc2)C2(COc3ccccc3C2=O)C12C(=O)Nc1ccccc12 (stereo not given),1.12 µM (active),
Cc1cc2c(ncn2Cc2ccccc2)c([N+](=O)[O-])c1C,4.47 µM (active),
Cc1cccc(C)c1NC(=O)CS(=O)CC(=O)NCCCc1ccccc1 (stereo not given),inactive,
CCN(CC)[C@@H](C)CN1c2ccccc2Sc2ccccc21,,-42.8% [at 25.6 µM]
CC(C)NC[C@@H](O)COc1cccc2ccccc12,inactive,
C/C=C\C[C@@H](C)[C@@H](O)[C@H]1C(=O)N[C@@H](CC)C(=O)N(C)CC(=O)N(C)[C@@H](CC(C)C)C(=O)N[C@@H](C(C)C)C(=O)N(C)[C@@H](CC(C)C)C(=O)N[C@@H](C)C(=O)N[C@H](C)C(=O)N(C)[C@@H](CC(C)C)C(=O)N(C)[C@@H](CC(C)C)C(=O)N(C)[C@@H](C(C)C)C(=O)N1C,inactive,
C[C@H]1COC(=O)[C@H](Cc2ccccc2)NC(=O)[C@@H](C)COC(=O)[C@H](Cc2ccccc2)NC1=O,,-17.3% [at 11.4 µM]
O=C(CCCN1CC=C(n2c(=O)[nH]c3ccccc32)CC1)c1ccc(F)cc1,inactive,
O=C(NCC1CCCO1)c1cc(-c2ccc(Cl)cc2Cl)on1 (stereo not given),15.8 µM (active),
COc1ccccc1CC(=O)Nc1cc2oc3ccccc3c2cc1OC,6.31 µM (active),
N#Cc1nc(-c2cccs2)oc1NCc1ccccc1,1.58 µM (active),
N=C(N)N1CCc2ccccc2C1,inactive,
O=C(c1ccco1)N1CCC2(CC1)CCN(C(c1ccccc1)c1ccccc1)CC2,inactive,
CC(C)c1ccc(CNc2cc(N3CCCC3)ccc2[N+](=O)[O-])cc1,1.78 µM (active),
COc1cccc(OCCCOc2ccccc2C(C)C)c1,3.16 µM (active),
Cc1[nH]nc(Nc2ccccc2)c1[N+](=O)[O-],14.1 µM (active),

SMILES,AC50,"activity, negative = inhibition"
c1ccc(-n2cnc3cc(NCc4cccs4)ccc32)cc1,2.82 µM (active),
CNc1ncnc2c1ncn2[C@@H]1O[C@@H](CO)[C@H](O)[C@@H]1O,inactive,
COCCN(C(=O)Nc1ccc(OC)cc1OC)C1CCN(C(C)=O)CC1,inactive,
CC(=O)c1ccc(NC(=O)C2(c3ccccc3)CCOCC2)cc1,14.1 µM (active),
CSc1cc(C)nc(NC(C)=O)n1,7.94 µM (active),
CCN(CC)CCNC(=O)c1cc(S(C)(=O)=O)ccc1OC,inactive,
COc1ccccc1NC(=O)C(C/C=C(\C)Cl)C(C)=O (stereo not given),3.55 µM (active),
c1cc(CSSCc2ccncc2)ccn1,1.26 µM (active),
COC(=O)c1[nH]c2ccc(Br)cc2c1NC(=O)CN1CCN(C2CCCCC2)CC1,15.8 µM (active),
"Cc1c2oc3c(C)ccc(C(=O)N[C@@H]4C(=O)N[C@@H](C(C)C)C(=O)N5CCC[C@@H]5C(=O)N(C)CC(=O)N(C)[C@@H](C(C)C)C(=O)O[C@H]4C)c3nc-2c(C(=O)N[C@@H]2C(=O)N[C@@H](C(C)C)C(=O)N3CCC[C@@H]3C(=O)N(C)CC(=O)N(C)[C@@H](C(C)C)C(=O)O[C@H]2C)c(N)c1=O (I: [aThr]V[dP][Sar][NMeV] / II: [aThr]V[dP][Sar][NMeV]; ester I:1-I:C, II:1-II:C; linker I:N-II:N via Actinocin(9to1))",inactive,
N[C@H](C(=O)O)c1cccc(O)c1,inactive,
NC(=O)C(=O)O,inactive,
CN(C)CCCn1cc(C2=C(c3c[nH]c4ccccc34)C(=O)NC2=O)c2ccccc21,inactive,
COC(=O)N1CC(=O)N(OC)C1c1ccc(Cl)cc1Cl (stereo not given),5.62 µM (active),
CCc1c(C(=O)NCc2ccc3c(c2)OCO3)[nH]c(C)c1C(C)=O,7.08 µM (active),
O=C(CCNS(=O)(=O)c1cccs1)N1CCCCCC1,3.16 µM (active),
CC(=O)Oc1ccccc1C(=O)Oc1ccccc1C(=O)O,,-8.83% [at 25.6 µM]
CS(=O)(=O)N1CCC2(CCCN(C(=O)Nc3cccc(F)c3)C2)CC1,inactive,
c1cncc(CNc2ncncc2-c2ccc3c(c2)OCO3)c1,0.2 µM (active),
O=C1NC(=O)C(c2ccccc2)(c2ccccc2)N1,inactive,
CCOC(=O)N/N=C1/C[C@@H](O)[C@@H](O)[C@@H]2[C@@H]3C(=O)N(Cc4ccccc4)C(=O)[C@H]3CC[C@@H]12,,11.9% [at 11.4 µM]
